Laboratory results as given in PubChem BioAssay AID1159580 (chemical genetic matrix, 2015).
Where “and” joins values, the source holds several entries; their conditions need not be identical. Equal entries are not always repeated. Among all 5,500 compounds or so, about 2,000 (36%) were called active. Not shown: some 18% with an inconclusive outcome. Rule as the data show it: active = normalized growth mostly below about 0.91 (no sharp cut-off); inconclusive = no clear call, values can overlap the other calls; inactive = mostly above about 0.92. The list shows a part of the results.

Assay: chemical genetic growth profiling, strain panel (AID 1159580);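 also: tested at 20 µM; growth read once vehicle control cultures reached saturation at 30 °C; 1 = growth at the plate median or of vehicle wells; lower values mean less growth of the strain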
Settings: S. cerevisiae deletion strains, growth OD

Measured: normalized growth

Nc1ccc(S(=O)(=O)c2ccc(N)cc2)cc1
inactive: locus YAL013W, strain DEP1, hits give low values 1.01 | locus YAL021C, strain ccr4, hits give low values 0.99 | locus YAL026C, strain drs2, hits give low values 1 | locus YAL030W, strain snc1, hits give low values 0.976 | locus YBL061C, strain skt5, hits give low values 0.993 | locus YBR009C, strain hhf1, hits give low values 1 | locus YBR021W, strain FUR4, hits give low values 1.04 | locus YBR023C, strain chs3, hits give low values 0.979 | locus YBR171W, strain sec66, hits give low values 1 | locus YBR229C, strain ROT2, hits give low values 1.01 | locus YBR231C, strain swc5, hits give low values 0.975 | locus YBR279W, strain paf1, hits give low values 0.983 | locus YCL011C, strain gbp2, hits give low values 0.999 | locus YCL016C, strain dcc1, hits give low values 0.997 | locus YCL029C, strain bik1, hits give low values 1.03 | locus YCL069W, strain vba3, hits give low values 1.01 | locus YCR088W, strain abp1, hits give low values 1.01 | locus YDL005C, strain med2, hits give low values 0.98 | locus YDL035C, strain GPR1, hits give low values 1.03 | locus YDL040C, strain nat1, hits give low values 0.991 | locus YDL074C, strain BRE1, hits give low values 1.02 | locus YDL101C, strain DUN1, hits give low values 1.02 | locus YDL134C, strain PPH21, hits give low values 1.02 | locus YDL185W, strain tfp1, hits give low values 1.02 | locus YDL192W, strain arf1, hits give low values 1.01 | locus YDR001C, strain nth1, hits give low values 1 | locus YDR069C, strain doa4, hits give low values 0.987 | locus YDR101C, strain arx1, hits give low values 0.987 | locus YDR137W, strain rgp1, hits give low values 1.01 | locus YDR159W, strain sac3, hits give low values 0.979 | locus YDR162C, strain NBP2, hits give low values 1.04 | locus YDR195W, strain ref2 0.939 | locus YDR297W, strain sur2, hits give low values 0.996 | locus YDR318W, strain mcm21, hits give low values 1.01 | locus YDR334W, strain swr1, hits give low values 0.986 | locus YDR335W, strain msn5, hits give low values 1 | locus YDR388W, hits give low values 1 | locus YDR392W, strain spt3, hits give low values 0.992 | locus YDR502C, strain sam2, hits give low values 1 | locus YEL003W, strain gim4, hits give low values 1.01 | locus YEL037C, strain rad23, hits give low values 1.01 | locus YEL061C, strain CIN8 (second series), hits give low values 1 | locus YEL061C, strain CIN8, hits give low values 1.01 | locus YER015W, strain faa2, hits give low values 0.999 | locus YER016W, strain bim1, hits give low values 0.991 | locus YER110C, hits give low values 0.993 | locus YER111C, strain swi4, hits give low values 1.02 | locus YER155C, strain BEM2 (second series), hits give low values 0.954 | locus YER155C, strain BEM2, hits give low values 1.02 | locus YER167W, strain BCK2, hits give low values 1.02 | locus YFR010W, strain ubp6, hits give low values 0.988 | locus YGL078C, strain dbp3, hits give low values 0.993 | locus YGL086W, strain mad1, hits give low values 1 | locus YGL167C, strain pmr1, hits give low values 0.995 | locus YGL173C, strain kem1, hits give low values 0.979 | locus YGL227W, strain vid30, hits give low values 1.01 | locus YGL240W, strain doc1, hits give low values 0.988 | locus YGL248W, strain PDE1, hits give low values 1.02 | locus YGL253W, strain hxk2, hits give low values 0.99 | locus YGR135W, strain pre9, hits give low values 1.01 | locus YGR229C, strain SMI1, hits give low values 1.03 | locus YGR252W, strain gcn5, hits give low values 1.01 | locus YHR013C, strain ard1, hits give low values 0.973 | locus YHR027C, strain rpn1, hits give low values 0.991 | locus YHR030C, strain SLT2, hits give low values 1.02 and 1.01 | locus YHR079C, strain IRE1 (second series), hits give low values 1.01 | locus YHR079C, strain IRE1, hits give low values 1.03 | locus YHR094C, strain hxt1, hits give low values 1.01 | locus YHR129C, strain ARP1, hits give low values 1.01 | locus YHR142W, strain chs7, hits give low values 1.01 | locus YHR200W, strain rpn10, hits give low values 1 | locus YIL066C, strain RNR3, hits give low values 1.02 | locus YIL073C, strain SPO22, hits give low values 1.03 | locus YIL125W, strain kgd1, hits give low values 1.01 | locus YIR030C, strain dcg1, hits give low values 1.01 | locus YJL092W, strain hpr5, hits give low values 0.998 | locus YJL095W, strain BCK1 (second series), hits give low values 0.983 | locus YJL095W, strain BCK1, hits give low values 1.02 and 1.03 | locus YJL115W, strain asf1, hits give low values 1 | locus YJL129C, strain trk1, hits give low values 0.991 | locus YJL134W, strain LCB3, hits give low values 1.03 | locus YJL154C, strain vps35, hits give low values 0.987 | locus YJL164C, strain tpk1, hits give low values 0.987 | locus YJL166W, strain qcr8, hits give low values 1 | locus YJL168C, strain set2, hits give low values 0.996 | locus YJL187C, strain SWE1 (second series), hits give low values 1.01 | locus YJL187C, strain SWE1, hits give low values 1 | locus YJR043C, strain POL32, hits give low values 1.01 | locus YJR066W, strain TOR1, hits give low values 0.98 | locus YJR075W, strain HOC1, hits give low values 1.02 | locus YKL009W, strain mrt4, hits give low values 0.988 | locus YKL068W, hits give low values 1.01 | locus YKL085W, strain MDH1 (second series), hits give low values 1.01 | locus YKL085W, strain MDH1, hits give low values 1.01 | locus YKL160W, strain elf1, hits give low values 0.988 | locus YKR001C, strain vps1, hits give low values 0.994 | locus YKR026C, strain gcn3, hits give low values 0.99 | locus YKR091W, strain srl3, hits give low values 1 | locus YLL001W, strain dnm1, hits give low values 0.991 | locus YLL026W, hits give low values 0.987 | locus YLL041C, strain sdh2, hits give low values 1.01 | locus YLR027C, strain aat2, hits give low values 1 | locus YLR039C, strain RIC1, hits give low values 0.972 | locus YLR058C, strain SHM2, hits give low values 1.02 | locus YLR102C, strain apc9, hits give low values 1.01 | locus YLR113W, strain HOG1, hits give low values 1.05 | locus YLR221C, strain rsa3, hits give low values 0.984 | locus YLR258W, strain gsy2, hits give low values 0.999 | locus YLR262C, strain YPT6 (second series), hits give low values 0.966 | locus YLR262C, strain YPT6, hits give low values 1.02 | locus YLR268W, strain sec22, hits give low values 1.01 | locus YLR320W, strain mms22, hits give low values 0.995 | locus YLR330W, strain CHS5, hits give low values 1.02 | locus YLR342W, strain FKS1 (second series), hits give low values 1.03 | locus YLR342W, strain FKS1, hits give low values 0.996 | locus YLR357W, strain rsc2, hits give low values 0.969 | locus YLR370C, strain arc18, hits give low values 0.992 | locus YLR371W, strain rom2, hits give low values 1.01 | locus YLR384C, strain iki3, hits give low values 0.987 | locus YLR418C, strain cdc73, hits give low values 1 | locus YML016C, strain PPZ1, hits give low values 1.01 | locus YML032C, strain rad52, hits give low values 0.999 | locus YML120C, strain ndi1, hits give low values 0.999 | locus YML124C, strain tub3, hits give low values 1.02 | locus YMR058W, strain fet3, hits give low values 1 | locus YMR078C, strain ctf18, hits give low values 1.01 | locus YMR125W, strain sto1, hits give low values 1 | locus YMR129W, hits give low values 0.996 | locus YMR205C, strain PFK2, hits give low values 0.976 | locus YMR223W, strain ubp8, hits give low values 0.994 | locus YMR231W, strain pep5, hits give low values 0.986 | locus YMR263W, strain SAP30, hits give low values 1.01 | locus YMR307W, strain GAS1, hits give low values 1.08 | locus YNL067W, strain RPL9B, hits give low values 1.02 | locus YNL071W, strain lat1, hits give low values 0.997 | locus YNL153C, strain GIM3, hits give low values 1.01 | locus YNL183C, strain NPR1, hits give low values 0.98 | locus YNL209W, strain ssb2, hits give low values 1 | locus YNL233W, strain BNI4, hits give low values 1.02 | locus YNL248C, strain rpa49, hits give low values 0.951 | locus YNL250W, strain rad50, hits give low values 0.985 | locus YNL271C, strain bni1, hits give low values 0.995 | locus YNL298W, strain CLA4, hits give low values 1 | locus YNL307C, strain MCK1, hits give low values 1 | locus YNL322C, strain KRE1 (second series), hits give low values 1 | locus YNR049C, strain mso1, hits give low values 1 | locus YNR052C, strain pop2, hits give low values 1.01 | locus YOL012C, strain htz1 0.692 | locus YOL147C, strain pex11, hits give low values 1.01 | locus YOR001W, strain rrp6, hits give low values 0.998 | locus YOR061W, strain CKA2, hits give low values 1.02 | locus YOR069W, strain VPS5, hits give low values 1.01 | locus YOR070C, strain gyp1, hits give low values 0.992 | locus YOR080W, strain dia2, hits give low values 0.984 | locus YOR083W, strain WHI5, hits give low values 0.984 | locus YOR106W, strain vam3, hits give low values 1.01 | locus YOR136W, strain idh2, hits give low values 1 | locus YOR144C, strain elg1, hits give low values 1.01 | locus YOR184W, strain ser1, hits give low values 1.02 | locus YOR231W, strain MKK1, hits give low values 1.04 | locus YOR265W, strain rbl2, hits give low values 0.987 | locus YOR270C, strain vph1, hits give low values 1.05 | locus YOR290C, strain snf2, hits give low values 0.99 | locus YOR316C, strain cot1, hits give low values 1 | locus YPL051W, strain arl3, hits give low values 0.977 | locus YPL055C, strain LGE1, hits give low values 1.03 | locus YPL078C, strain atp4, hits give low values 0.998 | locus YPL106C, strain sse1, hits give low values 0.984 | locus YPL240C, strain hsp82, hits give low values 0.991 | locus YPL241C, strain CIN2, hits give low values 1.01 | locus YPL256C, strain CLN2, hits give low values 1.02 | locus YPR119W, strain clb2, hits give low values 1.01 | locus YPR141C, strain kar3, hits give low values 1.02 | locus YPR163C, strain tif3, hits give low values 1.01 | locus YPR167C, strain met16, hits give low values 1.01 | strain wtn01, hits give low values 0.983
